# Test results reported in PubChem BioAssay AID577 (University of Pittsburgh Molecular Library Screening Center, 2007).
# Screen size: about 65,000 compounds; about 120 (0.18%) were called active. What follows is part of a selection rich in actives, with near analogues and random picks from the rest. Unmarked numbers belong to inactive results. Rule as the data show it: active = z-score below about -3; inactive = the rest.
# Molecular target: Genome polyprotein (West Nile virus) (UniProt P06935)
# Experiment: inhibitors of WNV NS2B-NS3 protease, primary screen, biochemical, fluorogenic substrate (AID 577)
# Settings: fluorogenic substrate Ex360/Em465, stronger effect = lower value
# Genome polyprotein (West Nile virus), sequence (P06935 1371-1501 limits assumed): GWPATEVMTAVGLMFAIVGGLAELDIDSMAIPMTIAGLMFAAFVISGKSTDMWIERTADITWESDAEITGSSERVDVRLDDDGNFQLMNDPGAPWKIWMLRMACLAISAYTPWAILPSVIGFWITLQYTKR
# Genome polyprotein (West Nile virus), sequence (P06935 1502-1679 limits assumed): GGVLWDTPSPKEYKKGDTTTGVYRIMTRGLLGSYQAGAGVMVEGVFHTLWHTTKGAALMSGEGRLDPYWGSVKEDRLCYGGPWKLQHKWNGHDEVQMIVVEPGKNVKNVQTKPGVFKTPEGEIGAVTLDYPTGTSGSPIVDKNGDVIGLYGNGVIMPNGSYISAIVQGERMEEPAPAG
row,Compound,z-score
1,Cc1cccc(N2CC(C)Cn3c2nc2c3c(=O)n(CC(=O)OCc3ccccc3)c(=O)n2C)c1 (stereo not drawn),-0.58
2,CCOC(=O)Cn1c(CN(Cc2ccccc2)Cc2ccccc2)nc2c1c(=O)[nH]c(=O)n2C,1.45
3,O=C(CCCN1C(=O)CSc2ncccc21)N1CCN(c2cccc(C(F)(F)F)c2)CC1,0.85
4,Cn1c(=O)c2[nH]c(NCC3CCCO3)nc2n(-c2ccccc2)c1=O (stereo not drawn),-0.17
5,CC1CSc2nnc(CCc3ccccc3)n21 (stereo not drawn),-0.75
6,CCOc1ccccc1NC(=O)c1cc(S(=O)(=O)N2CCC3(CC2)OCCO3)ccc1F,-0.89
7,O=C(c1ccco1)N(Cc1nc2ccccc2c(=O)[nH]1)C1CCCC1,-1.19
8,CCCCN=C(N)/C(C(=O)OCC)=C(\O)c1ccc(OC)cc1,0.82
9,Cn1c(=O)c2c(ncn2CC(=O)N2CCN(c3ccccc3)CC2)n(C)c1=O,0.25
10,Oc1ccc(Cl)cc1/C=N/c1nc2ccccc2[nH]1,-0.26
11,Cc1ccc(OCC(=O)Nc2ccc(-c3nnc(-c4ccco4)o3)cc2)cc1,-3.16 (active)
12,CCCOc1ccc2c3c(c(=O)oc2c1OCCC)CCC3,-0.02
13,O=C(COc1ncnc2ccccc12)NC(=O)NCc1ccccc1,0.88
14,CC(NC(=O)c1ccc(Cl)cc1)C(=O)N1CCCCC1 (stereo not drawn),-0.48
15,Cn1c(=O)cc(OCCCC(=O)N2CCN(Cc3ccc4c(c3)OCO4)CC2)c2ccccc21,-0.06
16,CCOC1CCCCC1NS(=O)(=O)c1ccc(Cl)cc1 (stereo not drawn),-0.25
17,O=C(CC1(O)C(=O)N(CN2CCOCC2)c2ccccc21)c1ccccc1 (stereo not drawn),2.57
18,CCn1cc(C(=O)NC2CCCCCC2)c(=O)c2cc(S(=O)(=O)N3CCCCC3)ccc21,-1.17
19,COc1ccc(OC)c(-n2cc3c(=O)n(C)c(=O)n(C)c3c2)c1,0.45
20,COc1ccc(CCN=C2SCC(=O)N2C)cc1OC,-0.84
21,COc1ccc(C)c2sc(=NC(=O)c3ccc(C#N)cc3)n(C)c12,0.36
22,CCOC(=O)C1CCCN(C(=O)c2ccc(CS(=O)(=O)c3ccc(Br)cc3)o2)C1 (stereo not drawn),-0.97
23,O=C(Cc1c(F)cccc1Cl)N1CCN(C(=O)c2ccco2)CC1,0.71
24,O=C(O)C1CC(=O)N(Cc2cccnc2)C1 (stereo not drawn),-0.77
25,O=C(CC1OC(=O)c2ccccc21)NC1CCCCC1 (stereo not drawn),-0.53

row,Compound,z-score
1,O=C(CC1N=C2c3ccccc3N=C(SCc3ccccc3Cl)N2C1=O)NCc1ccco1 (stereo not drawn),1.46
2,c1ccc(-c2cn3cccnc3n2)cc1,1.38
3,CCOC(=O)N1CCN(C(=O)CN(C2CCCCC2)S(C)(=O)=O)CC1,-1.44
4,Cc1nn(Cc2ccccc2)c(Cl)c1C(=O)OC1CCOC1=O (stereo not drawn),0.09
5,O=C(O)C1OC(C(=O)O)C2C1C(F)(F)C2(F)F (stereo not drawn),1.24
6,CC(=O)c1ccc(NC(=O)N[C@@H](Cc2ccccc2)C(=O)O)cc1,1.38
7,COc1ccc(C(=O)c2oc3ccc(Br)cc3c2NC(C)=O)cc1,-3 (active)
8,O=C1CSC(c2cccc(F)c2)N1c1ccccc1F (stereo not drawn),-0.93
9,Cn1c(=O)[nH]c(=O)c2c1nc(N1CCN(CCO)CC1)n2CCSc1nc2ccccc2s1,0.89
10,CC(=O)Oc1ccc2c(C)c(CC(C)O)c(=O)oc2c1 (stereo not drawn),5.37
11,Cc1ccc(C)c(NC(=O)C2CC(=O)N(C(C)C)C2)c1 (stereo not drawn),-0.7
12,CCCOc1ccc(NC(=O)C2CCCNC2=O)cc1 (stereo not drawn),0.11
13,CC(=O)N1CC2(C)CN(C(C)=O)CC(C)(C1)C2=O,-0.17
14,Cc1cc(=O)n2c3c(cccc13)CCC2,-0.73
15,CCN(CC(=O)NC(C)C)C(=O)CCNC(=O)c1ccc(Cl)cc1,-3.81 (active)
16,Cc1ccccc1N1CC(c2nc3ccccc3[nH]2)CC1=O (stereo not drawn),1.22
17,COc1ccc(NC(=O)Nc2cccc3cccnc23)cc1,-0.61
18,CCOc1ccc(NC(=O)Nc2cc(C)on2)cc1,0.95
19,CC1CCN(c2nc3c(c(=O)[nH]c(=O)n3C)n2CCCc2ccccc2)CC1,-0.61
20,Brc1cnc(N2CCCC2)nc1N1CCCCC1,-0.6
21,O=C(NC1CCCCC1)N1CCc2[nH]c3ccccc3c2C1,0.65
22,c1ccc(CCC2=NCCn3cccc32)cc1,-0.03
23,O=C(Cn1c(-c2ccccn2)nc2ccccc21)NCCN1CCOCC1,0.41
24,CCOC(=O)C1CCCN(C(=O)CN(c2ccc(OC)cc2)S(=O)(=O)c2c(C)noc2C)C1 (stereo not drawn),-0.04
25,CCOc1ccccc1NC(=O)CCc1ccc(C)o1,-0.55

row,Compound,z-score
1,O=C(Nc1ccon1)c1sc2ccccc2c1Cl,1.15
2,CCOC(=O)c1sc(=S)n2c1[nH]c(=O)c1ccc(C(=O)OC)cc12,0.38
3,CCn1cc(C(=O)N2CCN(C3CCCCC3)CC2)c2cc(OC)c(OC)cc2c1=O,0.44
4,CC1CCN(Cc2nc3c(c(=O)n(C)c(=O)n3C)n2Cc2cccc3ccccc23)CC1,-0.71
5,Cc1ccc(NC(=O)C2CC(c3ccc(F)cc3)=NO2)cc1 (stereo not drawn),-0.46
6,Cc1oc(CC(C)C)c(CN2CCCC2)c1C(=O)O,0.09
7,CCCC(=O)Nc1cccc(-c2cn3ccsc3n2)c1,-1.1
8,CCOC(=O)N1CCC(NC(=O)c2ccc3nc(N4CCOCC4)sc3c2)CC1,-0.98
9,CC(C)CNS(=O)(=O)c1ccc(OCC(=O)Nc2ccc3c(c2)OCO3)c(Cl)c1,0.53
10,COc1cccc(-c2nc(S(=O)(=O)c3ccccc3)c(N3CCOCC3)o2)c1,-0.88
11,c1ccc(-c2noc(-c3cccs3)n2)nc1,-0.18
12,CCC(C(=O)N1CCOCC1)n1c(C(=O)OC)cc2occc21 (stereo not drawn),-1.12
13,CSc1sc(C)cc1C1C(C#N)=C(N)N(c2cccnc2)C2=C1C(=O)CCC2 (stereo not drawn),0.7
14,CCCCN(CC)C(=O)CN(C)S(=O)(=O)c1cccc2nsnc12,1.67
15,CCOC(=O)C1=C(CNC2CCCCC2)NC(=O)NC1c1cc(C)ccc1C (stereo not drawn),-0.35
16,COc1ccc(CC(NC(C)=O)C(=O)NC2CCN(C(=O)Nc3ccc(C#N)cc3)CC2)cc1OC (stereo not drawn),-0.8
17,CCCOc1ccc(Cn2c(O)cc(=O)[nH]c2=O)cc1,0.4
18,O=C(Nc1ccc2c(c1)OCO2)C1CC(c2c(F)cccc2Cl)=NO1 (stereo not drawn),1.16
19,CC(C)OCCCNC(=O)C1CC(=O)N(C2CCCCCCC2)C1 (stereo not drawn),-1.25
20,Cc1cc(NC(=O)CCC(=O)N(c2cccc(F)c2)C(C(=O)NC2CCCC2)c2ccncc2)no1 (stereo not drawn),1.41
21,Cn1c(=NC(=O)c2cnccn2)sc2ccccc21,-1.53
22,C=C(C)COc1ccc(-c2n[nH]c(C)c2-c2ccccc2OC)c(O)c1,0.16
23,Cn1cccc1Cc1nnc(SCC(=O)NCCc2ccccc2)n1-c1ccc(F)cc1,-0.68
24,Cc1ccc(CNC(=O)CCCNC(=O)c2ccc(Cl)cc2)n1C,0.2
25,O=C(COc1ccc(Cl)cc1)Nc1ccccc1CO,1.62

row,Compound,z-score
1,CC(=O)N(Cc1cccs1)C1CCOC(C)(C)C1 (stereo not drawn),0.1
2,COc1ccc(-c2ccc(Nc3ccc(S(=O)(=O)N4CCCC4)cc3)nn2)cc1OC,-0.56
3,COc1ccc(-c2cn3ccsc3n2)cc1,-7.48 (active)
4,CC(C)c1ccc(NS(=O)(=O)c2cn(C)c(=O)n(C)c2=O)cc1,-1.04
5,CC(=O)N1CSCC1C(=O)O (stereo not drawn),-5.15 (active)
6,COc1ccccc1N=C1SC(C)CN1C(=O)C1CCC1 (stereo not drawn),-0.3
7,CCC(=O)N1CCN=C1SCc1ccc(F)cc1,0.56
8,CCn1cc(C(=O)NCc2ccc(OC)cc2OC)c(=O)c2ccc(C)nc21,0.31
9,Cc1nnc(SCC(=O)Nn2cnnc2)s1,0.2
10,O=C(NCc1ccco1)C1CCCN(S(=O)(=O)c2cnc[nH]2)C1 (stereo not drawn),0.15
11,O=C1CC(Cc2ccccc2)C(=O)N1c1ccc(Cl)cn1 (stereo not drawn),-1.5
12,Cc1c(C(=O)Nc2ccccc2Cl)oc2ccc(S(=O)(=O)N3CCC4(CC3)OCCO4)cc12,-1.64
13,COCCn1c(CN(Cc2ccccc2)Cc2ccccc2)nc2c1c(=O)n(C)c(=O)n2C,0.73
14,NS(=O)(=O)c1cc2c(cc1Cl)NC(C(Cl)Cl)NS2(=O)=O (stereo not drawn),1.86
15,COC(=O)C1=C(C)NC2=C(C(=O)c3ccccc32)C1c1ccc(-c2ccc(C(=O)O)cc2)o1 (stereo not drawn),0.76
16,O=C(NCc1cn2ccsc2n1)Nc1ccc(Cl)cc1,-0.25
17,COc1ccc(CC(=O)Nc2ccc(-c3nnc(-c4ccc(C)cc4)o3)cc2)cc1,0.17
18,CCn1c(SCCC(C)C)nnc1-c1c[nH]c2ccccc12,-0.65
19,C[C@H](NC(=O)NCCc1ccccc1)C(=O)O,0.46
20,CCN(CC)C(=O)CSc1nnc(-c2cnccn2)n1-c1ccc(C)cc1,0.78
21,CC(=NCc1ccco1)C1=C(O)c2ccccc2C1=O,0.81
22,CCc1nc2oc3ccccc3c(=O)c2c(=O)n1Cc1ccc(OC)cc1,-0.51
23,COc1ccc2c(Cl)c(-c3nnco3)sc2c1,-0.13
